From PubChem BioAssay
Several values for one entry are separate records, joined by “and”; a condition that tells them apart may be missing. Equal values may be shown once. Records with an inconclusive call do not appear. For some of these results: Entries with a potency or affinity are not part of this list. Activity calls are given as the source filed them.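 How the source made its calls, unless noted: active means at least 20% inhibition of 6-phosphogluconate dehydrogenase activity; inactive means the rest.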

Columns and labels:
[1] = biological target: 6-phosphogluconate dehydrogenase, decarboxylating (Homo sapiens) (UniProt P52209); assay: 6PGD enzyme inhibitors, primary screen, biochemical, human, recombinant enzyme, NADPH absorbance (AID 1159550); details: recombinant 6PGD, NADPH absorbance 341 nm; at 10 µM; stronger effect = higher value
[2] = biological target: NAD(+) hydrolase SARM1 (Homo sapiens) (UniProt Q6SZW1); assay: SARM1 TIR NADase inhibitors, cell lysate, NAD-Glo luminescence (AID 1508614;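 active means compound whose remaining NAD level is above about 45 nM, limit read from the data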); details: SAM-TIR HEK293T lysate NADase, at 1 µM, stronger effect = higher value
[3] = biological target: Mitogen-activated protein kinase 7 (Homo sapiens) (UniProt Q13164); assay: ERK5 transactivation activators in reporter cells, primary screen, cell-based, HTS (AID 1508626;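 active means luciferase signal above three times the same-plate solvent-only control wells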;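 further: luciferase driven by Gal4-ERK5 fusion binding five Gal4 sites before minimal TATA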); details: HeLa Gal4-ERK5 transactivation, 18 h, at 5 µM, stronger effect = higher value
[4] = survival rescue of mitochondrial mutant cells in low glucose, primary screen, MELAS cybrids, Rieske KO mouse fibroblasts, CellTiter-Glo (AID 1508586;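 active means mean z-score across replicates of 1.96 or higher in either the MELAS or the Rieske mutant cell line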;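 further: z relative to plate mean and SD of compound and empty wells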)
[5] = polyglutamine-triggered caspase-3 activation inhibitors, cell-based (AID 1583); details: polyglutamine-induced caspase-3 activation, cell assay; stronger effect = higher value;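 tested at 10 µM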
[6] = suppressors of polyQ aggregation in yeast, 75Q-TubU reporter (AID 1593); details: Yeast 75Q polyglutamine aggregation reporter
[7] = rescue of polyQ-huntingtin neuronal dysfunction in worms, whole organism, C. elegans mechanosensory neurons, N-terminal huntingtin (AID 1599); details: touch response, stronger effect = higher value
[8] = inhibitors of mitochondrial cytochrome c release, biochemical, purified mitochondria (AID 1603); details: stronger effect = lower value;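 further: mouse liver mitochondria challenged with calcium chloride; signal normalized to the plate average as 100%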
[9] = inhibitors of polyQ protein aggregation (AID 1604); details: polyglutamine-induced protein aggregation inhibition assay; stronger effect = higher value; tested at 2.5 µM
[10] = enhancers of glutamate uptake in motor neurons, MN-1 cell line (AID 1612); details: MN-1 motor neuron cells, stronger effect = higher value;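 further: tested at 1 µM final; 0% = mean of DMSO vehicle wells on each plate; positive means more glutamate uptake than control and negative means less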
[11] = reducers of polyQ inclusions in PC12 cells, cell-based, NGF-treated PC12, GFPQ80 (AID 1614); details: PC12 NGF-treated GFP-polyQ80 inclusion reduction;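 further: lower means fewer inclusions and 0 means no inclusions at all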
[12] = suppressors of polyglutamine aggregation in yeast, 75Q-TubH (AID 1616); details: S. cerevisiae 75Q-TubH polyglutamine aggregation suppression; stronger effect = higher value
[13] = hESC survival regulators, cell-based (AID 493140; call rule not given here;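 further: cells exposed to compounds for four days before counting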); details: human embryonic stem cell survival screen; stronger effect = higher value
[14] = liver-stage malaria parasite growth inhibition, primary screen, cell-based, HepG2, luciferase luminescence, HepG2 viability (AID 624349; in the data active means parasite load remaining mostly below about 12%, no sharp cut-off; inactive means mostly above about 10%;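 further: 100% = mean of DMSO negative control wells on the same plate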); details: P. berghei liver stage in HepG2, luciferase luminescence, concentration not given here; parasite load remaining: stronger effect = lower value; viability: measured here: HepG2 viability without parasites
[15] = sensitizers of A549 cells to miR-34 induction, primary screen, imaging, A549 dox-inducible miR-34, nuclei and caspase counts (AID 1347080;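 active means compounds whose cell count with miR-34 switched on is under 0.7 times the count with it off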); details: A549 miR-34 inducible, Hoechst nuclei count, 48 h
[16] = biological target: ATP-dependent translocase ABCB1 (Homo sapiens) (UniProt P08183); assay: MDR1 (ABCB1) efflux transporter inhibition, cell-based (AID 377; in the data active means fluorescence slope change above about 50%); details: MDR1-expressing cells, fluorescent substrate accumulation slope; stronger effect = higher value; concentration not given here
[17] = stronger effect = lower value, cell number ratio, induced over uninduced
[18] = measured here: relative caspase fold change +Dox/-Dox
[19] = measured here: total cells with miR-34 induction, stronger effect = lower value
[20] = measured here: total cells without miR-34 induction

6-phosphogluconate dehydrogenase, decarboxylating (Homo sapiens), sequence (P52209 whole entry, looked up): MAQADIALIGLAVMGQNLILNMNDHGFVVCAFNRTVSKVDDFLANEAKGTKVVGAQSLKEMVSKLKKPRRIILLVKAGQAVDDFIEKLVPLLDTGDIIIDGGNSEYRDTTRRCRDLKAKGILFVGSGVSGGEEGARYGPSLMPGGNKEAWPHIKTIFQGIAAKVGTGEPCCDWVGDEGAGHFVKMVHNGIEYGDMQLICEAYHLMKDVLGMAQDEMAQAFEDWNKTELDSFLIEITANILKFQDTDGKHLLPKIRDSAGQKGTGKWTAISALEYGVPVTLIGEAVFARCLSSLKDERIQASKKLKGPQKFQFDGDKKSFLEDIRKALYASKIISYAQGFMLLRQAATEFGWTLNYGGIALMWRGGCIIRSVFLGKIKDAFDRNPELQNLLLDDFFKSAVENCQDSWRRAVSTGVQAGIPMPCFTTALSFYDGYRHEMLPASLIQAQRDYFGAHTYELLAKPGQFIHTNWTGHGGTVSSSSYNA
Mitogen-activated protein kinase 7 (Homo sapiens), sequence (Q13164 whole entry, looked up, the tested form may be a part): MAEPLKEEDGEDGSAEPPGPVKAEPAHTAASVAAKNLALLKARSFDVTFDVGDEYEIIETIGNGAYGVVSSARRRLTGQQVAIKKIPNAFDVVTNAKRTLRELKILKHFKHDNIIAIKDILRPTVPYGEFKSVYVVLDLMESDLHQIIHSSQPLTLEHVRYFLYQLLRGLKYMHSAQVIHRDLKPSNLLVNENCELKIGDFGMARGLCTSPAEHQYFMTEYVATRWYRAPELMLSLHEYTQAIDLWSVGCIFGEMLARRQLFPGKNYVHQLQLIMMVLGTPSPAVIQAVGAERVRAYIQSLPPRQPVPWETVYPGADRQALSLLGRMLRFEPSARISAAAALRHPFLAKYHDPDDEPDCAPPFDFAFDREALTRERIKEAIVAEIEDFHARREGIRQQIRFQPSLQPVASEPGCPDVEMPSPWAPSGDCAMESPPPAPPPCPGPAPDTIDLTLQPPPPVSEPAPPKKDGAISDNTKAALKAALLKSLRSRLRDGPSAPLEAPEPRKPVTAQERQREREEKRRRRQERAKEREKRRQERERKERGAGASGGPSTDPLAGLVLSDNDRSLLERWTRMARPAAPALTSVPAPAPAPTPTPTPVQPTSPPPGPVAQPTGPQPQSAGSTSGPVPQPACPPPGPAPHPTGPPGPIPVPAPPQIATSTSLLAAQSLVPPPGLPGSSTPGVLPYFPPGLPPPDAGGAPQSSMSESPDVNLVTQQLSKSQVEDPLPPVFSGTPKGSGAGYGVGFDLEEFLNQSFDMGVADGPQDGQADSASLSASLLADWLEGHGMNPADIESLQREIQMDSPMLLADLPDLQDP
NAD(+) hydrolase SARM1 (Homo sapiens), sequence (Q6SZW1 whole entry, looked up, the tested form may be a part): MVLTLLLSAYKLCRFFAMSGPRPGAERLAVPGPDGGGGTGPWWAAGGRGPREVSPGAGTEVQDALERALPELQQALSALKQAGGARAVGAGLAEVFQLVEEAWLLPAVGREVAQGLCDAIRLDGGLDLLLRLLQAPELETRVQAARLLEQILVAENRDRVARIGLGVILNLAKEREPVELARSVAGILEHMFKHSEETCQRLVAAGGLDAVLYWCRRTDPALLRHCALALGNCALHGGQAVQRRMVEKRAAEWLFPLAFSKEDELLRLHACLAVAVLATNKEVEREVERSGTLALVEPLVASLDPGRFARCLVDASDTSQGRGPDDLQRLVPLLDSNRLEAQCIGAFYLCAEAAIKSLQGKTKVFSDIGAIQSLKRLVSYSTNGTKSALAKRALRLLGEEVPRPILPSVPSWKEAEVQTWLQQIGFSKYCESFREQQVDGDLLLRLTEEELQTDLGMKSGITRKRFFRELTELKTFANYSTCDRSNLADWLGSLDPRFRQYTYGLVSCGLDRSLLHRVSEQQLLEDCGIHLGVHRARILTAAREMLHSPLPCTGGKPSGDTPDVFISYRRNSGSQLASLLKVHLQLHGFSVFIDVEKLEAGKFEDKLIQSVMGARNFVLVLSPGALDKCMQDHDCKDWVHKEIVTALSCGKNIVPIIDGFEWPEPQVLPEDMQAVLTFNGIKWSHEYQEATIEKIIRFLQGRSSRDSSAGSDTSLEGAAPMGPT
ATP-dependent translocase ABCB1 (Homo sapiens), sequence (P08183 whole entry, looked up): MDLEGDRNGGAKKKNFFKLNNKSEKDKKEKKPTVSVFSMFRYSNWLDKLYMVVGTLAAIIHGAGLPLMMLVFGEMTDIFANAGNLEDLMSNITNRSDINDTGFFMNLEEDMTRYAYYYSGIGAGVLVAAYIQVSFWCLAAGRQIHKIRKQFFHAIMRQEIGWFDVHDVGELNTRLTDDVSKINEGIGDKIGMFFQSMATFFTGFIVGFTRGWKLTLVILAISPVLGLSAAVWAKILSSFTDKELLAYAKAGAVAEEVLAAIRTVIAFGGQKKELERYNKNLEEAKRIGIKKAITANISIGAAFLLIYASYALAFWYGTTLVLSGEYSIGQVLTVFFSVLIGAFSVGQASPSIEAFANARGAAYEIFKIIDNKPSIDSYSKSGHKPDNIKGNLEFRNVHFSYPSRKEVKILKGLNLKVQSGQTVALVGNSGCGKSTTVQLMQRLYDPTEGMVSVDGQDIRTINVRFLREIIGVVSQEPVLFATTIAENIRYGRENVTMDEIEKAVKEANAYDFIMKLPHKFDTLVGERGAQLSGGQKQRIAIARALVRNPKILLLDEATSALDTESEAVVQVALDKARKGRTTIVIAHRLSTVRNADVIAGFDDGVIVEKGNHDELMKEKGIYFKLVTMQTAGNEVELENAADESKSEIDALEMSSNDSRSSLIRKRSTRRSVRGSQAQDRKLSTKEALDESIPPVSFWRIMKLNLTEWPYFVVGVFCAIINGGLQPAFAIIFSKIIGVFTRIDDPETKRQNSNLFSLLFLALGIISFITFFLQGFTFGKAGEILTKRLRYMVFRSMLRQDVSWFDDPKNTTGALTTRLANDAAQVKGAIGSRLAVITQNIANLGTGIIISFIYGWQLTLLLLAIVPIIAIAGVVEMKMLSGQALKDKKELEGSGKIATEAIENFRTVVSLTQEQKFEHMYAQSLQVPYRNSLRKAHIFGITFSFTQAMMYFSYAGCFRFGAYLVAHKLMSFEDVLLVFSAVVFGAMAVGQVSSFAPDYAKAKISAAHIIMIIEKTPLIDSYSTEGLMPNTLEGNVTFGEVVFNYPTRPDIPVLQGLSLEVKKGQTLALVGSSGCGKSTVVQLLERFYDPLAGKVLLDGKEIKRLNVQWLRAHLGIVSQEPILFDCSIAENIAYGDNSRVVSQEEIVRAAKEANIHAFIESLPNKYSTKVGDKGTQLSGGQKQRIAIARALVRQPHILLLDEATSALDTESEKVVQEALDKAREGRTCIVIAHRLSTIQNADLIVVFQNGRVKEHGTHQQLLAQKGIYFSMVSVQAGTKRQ

With CC(C)C[C@@H]1NC(=O)[C@H](CCCN)NC(=O)[C@H](C(C)C)NC(=O)[C@H](Cc2ccc(O)cc2)N[C@@H](CCC(=O)O)C(=O)N[C@@H](CC(N)=O)C(=O)[C@@H](Cc2ccccc2)NC(=O)[C@H](Cc2ccccc2)NC(=O)[C@@H]2CCCN2C(=O)[C@@H](Cc2ccccc2)NC1=O the inhibition [1] was 2.66% (inactive) and the remaining NAD [2] was 10 nM (inactive).

For CC[C@H]1OC(=O)[C@H](C)C(=O)[C@H](C)[C@@H](O[C@@H]2O[C@H](C)C[C@H](N(C)C)[C@H]2O)[C@](C)(OC)C[C@@H](C)C(=O)[C@H](C)[C@H]2N(CCCCn3cnc(-c4cccnc4)c3)C(=O)O[C@]12C, the inhibition [1] was -10.3% (inactive), the remaining NAD [2] was 10 nM (inactive) and the luciferase signal [3] was 48 AU (inactive).

For CN1[C@@H]2CC[C@H]1CC(OC(c1ccccc1)c1ccccc1)C2 (stereo partly specified), the inhibition [1] was 13.6% (inactive), the z-score ([4]; MELAS cybrid survival, CellTiter-Glo 48 h, stronger effect = higher value) was -0.23 (inactive) and the z-score ([4]; Rieske KO mouse fibroblast survival, CellTiter-Glo 72 h) was 0.0522. The luciferase signal [3] was 52 AU (inactive).

Compound CC1CCCC(C)N1NC(=O)c1ccc(Cl)c(S(N)(=O)=O)c1 (stereo unspecified) has an inhibition [5] of 16.7%, a score [6] of 1.67 and a rescue above control [7] of -10.1. It also gave a cytochrome c release ratio [8] of 0.96, an inhibition of aggregation [9] of 25.5% and a glutamate uptake change [10] of -0.09%. The inclusion score [11] was 2, the aggregation suppression score [12] was 1.2 and the survival [13] was 5.92 (inactive). For the same compound, the parasite load remaining [14] was 92.4% (inactive) and 77.2% (inactive), the viability [14] was 76.8% and 96.5% and the inhibition [1] was 6.91% (inactive). For the same compound, the fold change [15, 17] was 0.9 (inactive), the fold change [15, 18] was 4.97 and the cell count [15, 19] was 7530. It also gave a cell count [15, 20] of 8360.

For COC(=O)[C@H]1[C@H]2C[C@H]3c4[nH]c5ccccc5c4CCN3C[C@@H]2CC[C@@H]1O, the fluorescence slope change [16] was 53.3% (active), the survival [13] was 13.8 (inactive) and the parasite load remaining [14] was 108% (inactive) and 79.2% (inactive). The viability [14] was 116% and 77.6%, the inhibition [1] was 7.89% (inactive) and the fold change [15, 17] was 0.836 (inactive). For the same compound, the fold change [15, 18] was 1.95, the cell count [15, 19] was 8660 and the cell count [15, 20] was 10400. The luciferase signal [3] was 44 AU (inactive).

With CC(C)[C@@H](C)/C=C/[C@@H](C)[C@H]1CC[C@H]2C3=CC=C4C[C@@H](O)CC[C@]4(C)[C@H]3CC[C@]12C the inhibition [1] was -7.51% (inactive) and the luciferase signal [3] was 96 AU (inactive).

In the case of COC(=O)C[C@H]1C(C)(C)[C@@H](O)[C@@H]2CC3=C4CC(O)O[C@@H](c5ccoc5)[C@]4(C)CCC3[C@@]1(C)C2=O (stereo partly specified), the inhibition [1] was -13.5% (inactive) and the luciferase signal [3] was 36 AU (inactive).

In the case of OC[C@H]1O[C@@](CO)(O[C@H]2O[C@H](CO)[C@@H](O)[C@H](O)[C@H]2O)[C@@H](O[C@H]2O[C@H](CO)[C@@H](O)[C@H](O)[C@H]2O)[C@@H]1O, the inhibition [1] was 15.1% (inactive) and the luciferase signal [3] was 60 AU (inactive).

In the case of CC(=O)OC(C)(C)[C@@H]1Cc2cc3ccc(=O)oc3cc2O1, the inhibition [1] was 2.42% (inactive) and the luciferase signal [3] was 40 AU (inactive).

In the case of CC(C)=CCc1c(O)cc2occ(-c3ccc4c(c3)OCO4)c(=O)c2c1O, the inhibition [1] was -0.247% (inactive) and the luciferase signal [3] was 104 AU (inactive).

In the case of CC(C)c1c(O)ccc2c1CCC1[C@@](C)(C=O)CCC[C@]21C (stereo partly specified), the inhibition [1] was -10.2% (inactive) and the luciferase signal [3] was 16 AU (inactive).

For Cn1c(=O)[nH]c2nc[nH]c2c1=O, the inhibition [1] was -4.63% (inactive) and the luciferase signal [3] was 56 AU (inactive).

With COc1cccc2c1CCC1=CC(=O)CC[C@@]12C the inhibition [1] was -1.6% (inactive) and the luciferase signal [3] was 40 AU (inactive).

In the case of O=C(/C=C(\O)c1ccccc1)c1ccccc1O, the inhibition [1] was -0.592% (inactive) and the luciferase signal [3] was 16 AU (inactive).

With C=C1[C@@H]([C@@]2(C)C=CC(=O)C(C)(C)[C@@H]2CC(=O)OC)CC[C@@]2(C)C(c3ccoc3)OC(=O)[C@H]3O[C@]132 (stereo partly specified) the inhibition [1] was 0.696% (inactive) and the luciferase signal [3] was 20 AU (inactive).

In the case of COc1cc(C/C=C/c2ccccc2)c(OC)cc1O, the inhibition [1] was 9.29% (inactive) and the luciferase signal [3] was 56 AU (inactive).

With O=c1cccc2cc(O)c(O)c(O)c2c1O the inhibition [1] was 16.8% (inactive) and the luciferase signal [3] was 60 AU (inactive).

With COc1cc(/C=C/CO)ccc1O the inhibition [1] was 17.3% (inactive) and the luciferase signal [3] was 96 AU (inactive).
